Growth data for 40 molecules are collected here from PubChem BioAssay (NCI).

Each structure is given as a SMILES string. The panel holds about 83,000 compounds, 20% with a hit somewhere; the sample as a whole holds those more often.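 The test compound was applied at a single concentration to cells in 96-well plates for 48 hours, and percent growth was recorded.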 Unmarked numbers belong to inactive results. Activity calls are given as the source filed them. Rule for the calls: active = growth percent below 10; inactive = the rest.

This experiment deals with HL-60(TB) leukemia. Briefly: NCI-60 one-dose screen, 48 h (100 = growth as untreated, 0 = no growth, -100 = all killed). Conditions: 10 µM unless noted.
With `Cc1ccc(NS(=O)(=O)c2ccc(-c3cnc(C4CC4)o3)cc2)cc1C`, the growth was -1.17% (active).

With `COc1c(B(O)O)cccc1-c1nc2ccc3[nH]ncc3c2c2c1C1CCC2C1` (stereo not given), the growth is 20%.

Take `CCOc1ccc(I)cc1`: the growth is 128%.

Take `Cc1cc(N/N=C/c2nc(-c3ccccc3)oc2C)c2cc(Cl)ccc2n1`: the growth was -37.4% (active).

Turning to `CCN(C(=O)CN1CCN(c2cc3c(cc2F)c(=O)c(C(=O)O)cn3CC)CC1)c1nc(-c2ccccc2)cs1`, the growth was -39.2% (active).

For `COc1ccc(-c2cc(-c3ccc(OC)c(OC)c3)nc(SCCCCCC(=O)NO)n2)cc1`, the growth is -9.93% (active).

As to `Nc1ncnc2c1N=C(c1ccc(Cl)cc1)CC(c1cccc(Nc3ccnc4cc(Cl)ccc34)c1)N2` (stereo not given), the growth was 55.3%.

With `Clc1nc2ccccc2cc1Cn1nnc(Cc2ccccc2)n1`, the growth was 87.9%.

For the molecule `CC1(C)C(=O)/C(=C\c2ccc(C(F)(F)F)cc2)C[C@]2(C)[C@H]3CC[C@@H]4[C@H]5[C@H](C(=O)/C=C/c6ccc(C(F)(F)F)cc6)CC[C@]5(CO)CC[C@@]4(C)[C@]3(C)CC[C@@H]12`, the growth is 92%.

For `CSc1nc2c(c(=O)[nH]1)N=C1c3ccccc3C(=O)C1C(c1ccc(F)cc1)N2` (stereo not given), the growth was 91.4%.

`O=C1NC(=O)c2ncccc21`: the growth is 115%.

Consider `Clc1ccc(N/N=C(/c2ccccc2)c2ccccn2)nc1`, for which the growth was 3.11% (active).

For `O=C1c2ccccc2C(=O)c2sc(Nc3cccc(Cl)c3)nc21`, the growth was -18.7% (active).

Take `O=C1C=C[C@]2(C[C@@H](c3cccc(C(F)(F)F)c3)O[C@@H](c3cccc(C(F)(F)F)c3)O2)O1`: the growth is 8.74% (active).

`O=S(=O)(NCCNc1nccc(-c2c(-c3cccc(F)c3)nc3sccn23)n1)c1ccccc1`: the growth is 63.1%.

`C=C1C(=O)O[C@H]2[C@H]1CC/C(COC(=O)c1cc(OC)c(OC)c(OC)c1)=C\CC[C@@]1(C)O[C@@H]21`: the growth was -65.1% (active).

`Cc1ccc(/C=C2\Oc3ccc(O)c(O)c3C2=O)cc1`: the growth is 14.7%.

For `COc1ccc(/C=C/C(=O)c2ccc(NC(=O)c3cc4cc5ccccc5nc4s3)cc2)cc1OC`, the growth was 92.5%.

As to `c1cc2[nH]ncc2cc1-c1nc2ccc3[nH]ncc3c2c2c1CCC2`, the growth was -4.44% (active).

As to `O=C(/C=C/c1cccc(Oc2ccccc2)c1)c1ccc(Nc2nc(Nc3ccc(F)cc3)nc(Nc3ccc(Cl)cc3)n2)cc1`, the growth was -38.2% (active).

As to `CC(C)CCSC1=CC(=O)c2ccccc2C1=O`, the growth was 13.3%.

Take `O=C1Nc2cc(Cl)ccc2Oc2cc(Oc3ccccc3)ccc21`: the growth was 38.6%.

`CCC(=O)OC1CCC2C3CCC(=O)OC3C(C)(CCC(=O)O)CC12C` (stereo not given): the growth is -23.2% (active).

Regarding `Cc1cccc(C)c1NC(=O)CSC(=S)N1CCN(CCOCCO)CC1`, the growth was 88.7%.

On to `COc1ccc(Cl)cc1NC(=O)C(Br)C(Br)C(=O)O` (stereo not given), for which the growth is 1.26% (active).

Turning to `COc1cc(-c2nn(-c3cccc(NC(=O)Nc4cc(C(F)(F)F)cc(C(F)(F)F)c4)c3)cc2-c2ccncc2)ccc1Cl`, the growth is -20.2% (active).

Consider `O=C(COc1cccc(/C=C2\Oc3ccccc3C2=O)c1)c1ccc([N+](=O)[O-])cc1`, for which the growth is 83.7%.

Consider `COC(=O)Nc1nc2ccc(C(=O)C3CC3)cc2[nH]1`, for which the growth is -56.2% (active).

For `COC1=CC(c2ccc[nH]2)=N/C1=C\c1[nH]c(C)c(C(=O)CCCCC(=O)Nc2ccccc2)c1C`, the growth was 74.9%.

For the molecule `O=c1[nH]c(-c2cn(-c3ccc(Cl)cc3)nn2)nc2ccccc12`, the growth is 100%.

For the molecule `COc1ccc(/C=C/C(=O)c2ccc(NC(=O)CN3CCN(c4cc5c(cc4F)c(=O)c(C(=O)O)cn5C4CC4)CC3)cc2)cc1`, the growth is 123%.

Turning to `O=C1NC(=O)/C(=C\c2ccncc2)N1`, the growth was 119%.

With `CCN(CC)CCCOc1cccc2c1C(=O)c1cccc(OCCCN(CC)CC)c1C2=O`, the growth is 30.3%.

Consider `CC(C)N1CCN(c2ccncc2S(=O)(=O)N2CCN(C)CC2)CC1`, for which the growth is 95.7%.

As for `O=[N+]([O-])c1cnc(N2CCN(CC3CC3)CC2)nc1N1CCN(CC2CC2)CC1`, the growth is 99.2%.

Consider `CCCCC/C=N/Nc1nc(C)cc(=O)[nH]1`, for which the growth is 108%.

`CCN(CC)CCn1c(=O)c2cc(OC)c(OC)cc2c2ccc3cc4c(cc3c21)OCO4`: the growth was 3.79% (active).

Consider `O=C(O)c1ccccc1Nc1cccc(S(F)(F)(F)(F)F)c1`, for which the growth is 96.9%.

For the molecule `CCOC(=O)c1ccc(NC(=S)P(=O)(c2ccccc2)c2ccccc2)cc1`, the growth is 80.4%.

Take `COc1ccc2[nH]cc(-c3nc(-c4c[nH]c5ncccc45)cs3)c2c1`: the growth was 13.9%.
